Test results: the supplement of paper PMC11732987, “Enantioselective OTUD7B fragment discovery through chemoproteomics screening and high-throughput optimisation” (Communications Chemistry, 2025)
A number with no mark means an inactive call.

Experiments:
Assay in all cases: log2 ratio of Biotin-Ahx-Ub-VS probe labelling (fragment/DMSO); higher = less target engagement (more negative = stronger competition), active = hit call of the paper (q ≤ 0.05, log2 ratio ≤ -1)
Details in all cases: compound concentration: 200 uM; treatment time: 3 h
[1] = target: T1, USP19 (UniProt O94966)
T1 sequence (whole entry): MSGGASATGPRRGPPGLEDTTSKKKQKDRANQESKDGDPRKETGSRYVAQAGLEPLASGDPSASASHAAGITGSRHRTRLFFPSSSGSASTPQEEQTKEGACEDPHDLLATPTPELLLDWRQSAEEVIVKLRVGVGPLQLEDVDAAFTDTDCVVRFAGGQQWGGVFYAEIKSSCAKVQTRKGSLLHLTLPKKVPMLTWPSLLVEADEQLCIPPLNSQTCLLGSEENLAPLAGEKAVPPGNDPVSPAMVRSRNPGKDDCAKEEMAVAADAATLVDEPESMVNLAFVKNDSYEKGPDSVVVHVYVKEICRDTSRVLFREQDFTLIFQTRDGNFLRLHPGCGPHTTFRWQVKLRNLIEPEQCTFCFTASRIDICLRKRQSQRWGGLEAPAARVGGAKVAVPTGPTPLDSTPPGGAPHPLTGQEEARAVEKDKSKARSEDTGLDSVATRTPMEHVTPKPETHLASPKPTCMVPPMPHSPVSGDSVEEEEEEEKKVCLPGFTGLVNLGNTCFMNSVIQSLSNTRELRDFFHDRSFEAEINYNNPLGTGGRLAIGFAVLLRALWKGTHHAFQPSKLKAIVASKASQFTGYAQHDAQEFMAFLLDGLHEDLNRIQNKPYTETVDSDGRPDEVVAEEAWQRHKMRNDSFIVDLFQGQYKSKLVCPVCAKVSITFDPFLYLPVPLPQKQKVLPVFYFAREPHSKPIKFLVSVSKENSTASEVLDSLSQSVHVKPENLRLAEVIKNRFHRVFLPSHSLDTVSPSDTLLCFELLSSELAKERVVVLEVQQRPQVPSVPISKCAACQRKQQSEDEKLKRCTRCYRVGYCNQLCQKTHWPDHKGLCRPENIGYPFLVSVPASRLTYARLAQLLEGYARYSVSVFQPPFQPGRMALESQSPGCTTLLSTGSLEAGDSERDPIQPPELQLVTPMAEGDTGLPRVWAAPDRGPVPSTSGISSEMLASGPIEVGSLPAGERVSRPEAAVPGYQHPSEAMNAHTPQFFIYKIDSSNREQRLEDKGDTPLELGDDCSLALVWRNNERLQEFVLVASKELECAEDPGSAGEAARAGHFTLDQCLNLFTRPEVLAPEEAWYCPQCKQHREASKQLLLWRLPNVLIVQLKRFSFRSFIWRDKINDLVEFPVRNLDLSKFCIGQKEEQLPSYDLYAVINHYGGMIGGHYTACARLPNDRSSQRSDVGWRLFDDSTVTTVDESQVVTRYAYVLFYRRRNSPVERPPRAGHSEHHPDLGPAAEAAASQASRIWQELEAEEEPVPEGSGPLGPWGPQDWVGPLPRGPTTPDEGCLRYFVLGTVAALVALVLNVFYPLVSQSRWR
How it was run: (§1)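 HEK293T lysate (495 µg per sample, in Tris/CHAPS/IGEPAL buffer with protease inhibitors) was treated in triplicate with fragment at 200 µM or with DMSO for 3 h. It was then treated with Biotin-Ahx-Ub-VS (0.5 µM final) for 1 h. Labelled DUBs were NeutrAvidin-enriched, digested with LysC and trypsin, and run by diaPASEF LC-MS/MS. Spectronaut label-free quantities were global-median-normalised. Values are average log2 ratios fragment/DMSO by unpaired t-test, using proteins with ≥2 unique peptides.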

[2] = target: USP24 (UniProt Q9UPU5)
How it was run: as §1

[3] = target: T2, USP25 (UniProt Q9UHP3)
T2 sequence (whole entry): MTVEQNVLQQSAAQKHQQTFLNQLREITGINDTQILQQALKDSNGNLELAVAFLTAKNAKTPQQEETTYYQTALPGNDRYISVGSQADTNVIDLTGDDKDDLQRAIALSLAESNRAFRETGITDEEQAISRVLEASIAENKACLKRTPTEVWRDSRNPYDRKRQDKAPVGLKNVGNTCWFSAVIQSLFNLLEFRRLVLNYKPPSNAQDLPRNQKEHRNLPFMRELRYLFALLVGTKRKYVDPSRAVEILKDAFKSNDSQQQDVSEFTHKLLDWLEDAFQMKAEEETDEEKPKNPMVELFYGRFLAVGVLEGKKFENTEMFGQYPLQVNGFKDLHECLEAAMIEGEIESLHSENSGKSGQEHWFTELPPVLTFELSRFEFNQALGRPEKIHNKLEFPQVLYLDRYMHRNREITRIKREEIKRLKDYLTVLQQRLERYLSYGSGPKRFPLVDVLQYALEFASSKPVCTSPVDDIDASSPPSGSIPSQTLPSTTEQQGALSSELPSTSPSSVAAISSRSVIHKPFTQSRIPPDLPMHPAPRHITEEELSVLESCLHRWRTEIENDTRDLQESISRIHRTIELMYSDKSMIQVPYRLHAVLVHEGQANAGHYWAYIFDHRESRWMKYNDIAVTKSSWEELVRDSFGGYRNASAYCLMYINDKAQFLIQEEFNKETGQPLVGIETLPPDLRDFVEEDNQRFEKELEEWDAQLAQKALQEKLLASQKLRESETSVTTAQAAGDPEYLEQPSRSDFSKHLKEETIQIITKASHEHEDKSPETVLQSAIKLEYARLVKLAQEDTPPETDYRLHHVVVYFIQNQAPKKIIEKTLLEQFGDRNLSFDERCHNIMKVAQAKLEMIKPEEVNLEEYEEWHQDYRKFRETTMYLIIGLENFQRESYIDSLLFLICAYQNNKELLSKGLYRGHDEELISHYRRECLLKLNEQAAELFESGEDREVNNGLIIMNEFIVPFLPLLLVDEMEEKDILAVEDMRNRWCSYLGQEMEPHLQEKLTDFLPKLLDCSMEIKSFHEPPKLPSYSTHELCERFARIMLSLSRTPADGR
How it was run: as §1

[4] = target: T3, USP28 (UniProt Q96RU2)
T3 sequence (whole entry): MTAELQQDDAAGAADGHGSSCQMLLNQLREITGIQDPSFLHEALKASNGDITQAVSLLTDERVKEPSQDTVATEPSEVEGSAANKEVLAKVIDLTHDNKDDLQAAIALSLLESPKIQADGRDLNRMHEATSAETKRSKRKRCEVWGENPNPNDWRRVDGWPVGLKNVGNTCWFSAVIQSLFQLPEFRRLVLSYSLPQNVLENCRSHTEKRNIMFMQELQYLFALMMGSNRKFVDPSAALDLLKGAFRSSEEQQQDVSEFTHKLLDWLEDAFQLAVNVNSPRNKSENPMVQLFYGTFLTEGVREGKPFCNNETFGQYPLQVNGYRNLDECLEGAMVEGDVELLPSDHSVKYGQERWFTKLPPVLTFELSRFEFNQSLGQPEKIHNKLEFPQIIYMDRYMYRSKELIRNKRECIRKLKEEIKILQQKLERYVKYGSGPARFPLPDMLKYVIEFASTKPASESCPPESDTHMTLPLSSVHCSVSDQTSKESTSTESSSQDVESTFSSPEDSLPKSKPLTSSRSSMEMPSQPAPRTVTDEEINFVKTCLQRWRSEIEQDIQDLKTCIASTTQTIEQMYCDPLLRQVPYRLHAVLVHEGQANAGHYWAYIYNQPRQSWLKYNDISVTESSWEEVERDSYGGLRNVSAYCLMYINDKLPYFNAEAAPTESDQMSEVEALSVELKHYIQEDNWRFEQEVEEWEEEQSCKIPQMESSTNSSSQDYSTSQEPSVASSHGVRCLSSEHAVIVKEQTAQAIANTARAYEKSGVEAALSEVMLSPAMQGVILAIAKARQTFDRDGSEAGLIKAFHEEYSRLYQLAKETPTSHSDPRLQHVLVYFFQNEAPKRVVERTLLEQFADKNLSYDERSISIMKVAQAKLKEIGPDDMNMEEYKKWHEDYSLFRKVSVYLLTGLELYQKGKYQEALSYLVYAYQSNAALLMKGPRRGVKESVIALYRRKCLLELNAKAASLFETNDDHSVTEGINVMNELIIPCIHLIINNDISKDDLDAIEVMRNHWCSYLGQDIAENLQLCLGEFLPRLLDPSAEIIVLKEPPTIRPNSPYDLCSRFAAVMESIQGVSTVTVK
How it was run: as §1

Sequence of USP24 (Q9UPU5 whole entry): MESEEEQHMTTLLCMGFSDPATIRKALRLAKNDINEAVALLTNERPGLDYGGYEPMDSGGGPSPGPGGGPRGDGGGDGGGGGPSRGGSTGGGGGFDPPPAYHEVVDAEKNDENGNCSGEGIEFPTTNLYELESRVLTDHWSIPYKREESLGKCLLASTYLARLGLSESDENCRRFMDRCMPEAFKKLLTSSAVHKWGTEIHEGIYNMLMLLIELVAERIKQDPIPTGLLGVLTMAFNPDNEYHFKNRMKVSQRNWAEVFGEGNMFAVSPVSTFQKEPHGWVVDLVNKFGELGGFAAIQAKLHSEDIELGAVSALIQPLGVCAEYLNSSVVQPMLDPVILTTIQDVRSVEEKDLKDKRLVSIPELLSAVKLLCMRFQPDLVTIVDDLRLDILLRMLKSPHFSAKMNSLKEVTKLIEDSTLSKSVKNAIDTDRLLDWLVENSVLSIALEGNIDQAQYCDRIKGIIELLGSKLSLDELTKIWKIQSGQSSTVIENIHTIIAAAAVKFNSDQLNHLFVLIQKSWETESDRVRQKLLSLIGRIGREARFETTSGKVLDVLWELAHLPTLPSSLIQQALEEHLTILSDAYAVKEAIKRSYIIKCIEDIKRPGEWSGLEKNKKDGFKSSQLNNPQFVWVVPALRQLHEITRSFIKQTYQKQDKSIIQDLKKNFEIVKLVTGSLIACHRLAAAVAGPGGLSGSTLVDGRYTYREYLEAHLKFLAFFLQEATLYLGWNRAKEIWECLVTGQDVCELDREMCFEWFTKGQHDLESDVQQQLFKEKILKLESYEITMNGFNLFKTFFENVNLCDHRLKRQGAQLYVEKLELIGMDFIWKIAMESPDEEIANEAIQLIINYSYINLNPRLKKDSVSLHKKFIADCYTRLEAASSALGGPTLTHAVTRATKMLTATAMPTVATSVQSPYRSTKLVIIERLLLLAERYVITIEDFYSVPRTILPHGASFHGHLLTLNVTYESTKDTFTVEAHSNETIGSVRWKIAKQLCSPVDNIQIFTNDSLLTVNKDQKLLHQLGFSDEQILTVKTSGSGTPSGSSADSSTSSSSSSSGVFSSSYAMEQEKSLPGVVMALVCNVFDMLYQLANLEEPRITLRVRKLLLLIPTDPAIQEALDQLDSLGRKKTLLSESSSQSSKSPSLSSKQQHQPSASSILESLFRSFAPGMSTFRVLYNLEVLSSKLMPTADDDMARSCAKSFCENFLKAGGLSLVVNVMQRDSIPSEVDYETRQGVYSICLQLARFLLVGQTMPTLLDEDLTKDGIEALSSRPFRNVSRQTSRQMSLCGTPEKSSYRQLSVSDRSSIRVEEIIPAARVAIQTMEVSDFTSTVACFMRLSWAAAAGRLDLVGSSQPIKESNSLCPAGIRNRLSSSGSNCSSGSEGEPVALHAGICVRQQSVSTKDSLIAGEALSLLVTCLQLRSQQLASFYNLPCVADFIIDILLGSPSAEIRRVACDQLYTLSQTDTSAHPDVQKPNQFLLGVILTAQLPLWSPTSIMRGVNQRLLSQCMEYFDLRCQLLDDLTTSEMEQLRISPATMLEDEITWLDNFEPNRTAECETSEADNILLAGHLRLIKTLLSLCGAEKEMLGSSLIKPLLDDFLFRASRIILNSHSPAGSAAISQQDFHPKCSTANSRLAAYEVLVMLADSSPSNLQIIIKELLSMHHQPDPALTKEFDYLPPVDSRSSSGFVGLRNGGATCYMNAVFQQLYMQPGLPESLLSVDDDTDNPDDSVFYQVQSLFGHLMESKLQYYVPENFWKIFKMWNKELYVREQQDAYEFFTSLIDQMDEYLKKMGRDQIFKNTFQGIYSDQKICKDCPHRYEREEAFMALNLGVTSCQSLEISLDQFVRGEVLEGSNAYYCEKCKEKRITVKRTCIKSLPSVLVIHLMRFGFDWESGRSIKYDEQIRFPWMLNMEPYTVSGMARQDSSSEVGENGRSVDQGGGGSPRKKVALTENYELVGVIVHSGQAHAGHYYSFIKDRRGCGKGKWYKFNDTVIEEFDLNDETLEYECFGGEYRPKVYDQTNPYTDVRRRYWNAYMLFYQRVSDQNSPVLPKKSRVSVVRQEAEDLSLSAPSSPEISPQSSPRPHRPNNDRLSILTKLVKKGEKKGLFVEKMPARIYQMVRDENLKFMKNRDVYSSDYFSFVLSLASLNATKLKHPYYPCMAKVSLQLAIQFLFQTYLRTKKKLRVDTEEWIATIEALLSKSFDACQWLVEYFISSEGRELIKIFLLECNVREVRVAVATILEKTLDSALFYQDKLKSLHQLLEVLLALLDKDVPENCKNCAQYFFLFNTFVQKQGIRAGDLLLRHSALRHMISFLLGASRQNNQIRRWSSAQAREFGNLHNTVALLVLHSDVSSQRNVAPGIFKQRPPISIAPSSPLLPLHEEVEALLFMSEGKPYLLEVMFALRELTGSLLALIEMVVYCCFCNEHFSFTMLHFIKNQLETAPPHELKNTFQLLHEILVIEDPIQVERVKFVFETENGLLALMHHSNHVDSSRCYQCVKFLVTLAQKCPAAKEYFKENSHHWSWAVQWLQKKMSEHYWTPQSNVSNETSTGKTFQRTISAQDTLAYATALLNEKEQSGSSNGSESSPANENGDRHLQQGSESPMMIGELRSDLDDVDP

## N#Cc1cnn(-c2ccccc2)c1NC(=O)CCl
[1]
  log2 ratio of Biotin-Ahx-Ub-VS probe labelling: -0.232
[2]
  log2 ratio of Biotin-Ahx-Ub-VS probe labelling: -0.338
[3]
  log2 ratio of Biotin-Ahx-Ub-VS probe labelling: -2.88 (active)
[4]
  log2 ratio of Biotin-Ahx-Ub-VS probe labelling: -2.37 (active)
